# Values joined by “and” are separate entries in the source; they are usually repeats but may differ in a detail not shown here. Equal entries are not always repeated. Results filed as inconclusive are left out. Entries that show only a call come without a potency. Active and inactive are the calls of the source. Calls follow the shape of the dose curve; as a rule, active = well fitted inhibition curve with a large enough effect in the repeat runs; inconclusive = weak or mixed curves, or effect the other way; inactive = no such curve, though single readings can be large or run the other way.
# Target: Nuclear receptor ROR-gamma (Homo sapiens) (UniProt P51449)
# Experiment: qHTS assay to identify small molecule antagonists of the retinoid-related orphan receptor gamma (ROR-gamma) signaling pathway (AID 1159521; also: nearly all actives have a fitted effect of over 50% in size)
# Conditions: Tet-on RORgamma CHO cells, RORE-luciferase, 16 h; series mostly up to 92.4 µM
# From the text: U.S. Tox21 Program National Center for Advancing Translational Sciences [NCATS] NIH Chemical Genomics Center [NCGC] U.S. Environmental Protection Agency [EPA] National Institutes of Environmental Health Sciences [NIEHS] National Toxicology Program [NTP] U.S. Food and Drug Administration [FDA] Tox21 Assay Overview: Nuclear steroid hormone receptors are involved in many biological processes including inflammatory responses, cell proliferation, and apoptosis. Environmental factors or compounds disrupting these nuclear receptor pathways and gene expression may promote susceptibility to immunotoxicants and autoimmune diseases. One important group of these expression factors are the retinoid-related orphan receptors. To assess compounds that may interfere with the retinoid-related orphan receptor gamma (ROR-gamma) transcription factor, a cell-based luciferase assay was used. The CHO cell-based assay utilizes a TET-inducible ROR expression factor and ROR response element-LUC reporter gene. Reporter gene activity was induced using Doxycycline Hyclate and measured after 16 hr incubation. Tet-on ROR gamma CHO cells were used to screen against the Tox21 10K compound library for ROR gamma antagonists by quantification of decreased reporter gene activity in terms of decreased luminescence.
# Tox21 Assay Protocol Summary: Tet-on ROR gamma CHO cells were dispensed at 1,000 cells in 4 uL of culture medium per well into white wall/solid bottom 1536-well plates using a Multidrop Combi (Thermo Scientific, Waltham, MA) dispenser. Following incubation at 37 C and 5% CO2 for 4 hr, 23 nL of compounds dissolved in DMSO, positive controls or DMSO only were transferred by a Pintool station (Kalypsys, San Diego, CA) and after 2 hr incubation at 37 C, one ul of 1 uM (final concentration) of Doxycycline Hyclate was added to all the wells by using a Flying Reagent Dispenser (FRD) (Aurora Discovery, San Diego, CA). After 16 hr incubation at 37 C and 5% CO2, 5 uL of ONE-Glo reagent (Promega Corporation, Madison, WI) was added to each assay plate using FRD. After 30 min incubation at room temperature, luminescence was quantified on a ViewLux plate reader (Perkin Elmer, Waltham, MA).
# Potency is read from the fitted curve at half-maximal effect.
row,SMILES,Potency
1,CCCC1CCC(=O)CC1,inactive
2,CCC(=O)OC(=O)CC,inactive
3,CC(C)NC[C@@H](O)COc1ccc(CC(N)=O)cc1,inactive
4,CC1=Nc2ccccc2C1(C)C,17.2 µM (active)
5,[Cl][Pt-2]([Cl])([Cl])[Cl],inactive
6,c1cnccn1,inactive
7,NC(=O)c1cccc([N+](=O)[O-])c1,inactive
8,Cc1cccc(C(=O)O)c1O,inactive
9,C=C(CC)C(=O)c1ccc(OCC(=O)O)c(Cl)c1Cl,54.1 µM (active)
10,OC1CCC(C2CCCCC2)CC1 (stereo not given),inactive
11,O=C1C(c2[nH]c3ccc(S(=O)(=O)O)cc3c2O)=Nc2ccc(S(=O)(=O)O)cc21,inactive
12,CCCCC(CC)CN1CN(CC(CC)CCCC)CC(C)(N)C1 (stereo not given),inactive
13,CCCCCCCCCCCCCC[N+](C)(C)Cc1ccccc1,24.7 µM (active) and 26.6 µM (active) and 20 mM (active)
14,CCCC(=O)OCOC(=O)C1=C(C)NC(C)=C(C(=O)OC)C1c1cccc(Cl)c1Cl (stereo not given),inactive
15,Clc1ccnc(Cl)n1,inactive
16,Cc1cc(C(C)(C)C)c(O)c(C)c1Cn1c(=O)n(Cc2c(C)cc(C(C)(C)C)c(O)c2C)c(=O)n(Cc2c(C)cc(C(C)(C)C)c(O)c2C)c1=O,inactive
17,O=C(O)c1cc(N=Nc2ccc([N+](=O)[O-])cc2)ccc1O,inactive
18,COC(=O)c1ccccc1C,inactive
19,Cc1c2ccccc2c(C)c2c1ccc1ccccc12,24.1 µM (active) and 21.7 µM (active)
20,CCCC(=O)OCCc1ccccc1,inactive

row,SMILES,Potency
1,CCCCCCCCCCCCCCCC[N+](C)(C)CC,17.3 µM (active) and 2.98 µM (active)
2,C=Cc1cccc(C)c1,inactive
3,CCCCCCCC/C=C\CCCCCCCCN,inactive
4,Cc1cccc(C)c1NC(=O)c1ccc(N)cc1,inactive
5,CC(C)(c1cc(Br)c(OCC(Br)CBr)c(Br)c1)c1cc(Br)c(OCC(Br)CBr)c(Br)c1 (stereo not given),inactive
6,Cc1ccc(O)c(N)c1,inactive
7,CCN(CC)C(=O)c1cc(S(=O)(=O)Cc2ccccc2)c(N2CCC(c3ccccc3)CC2)cc1N(CC)CCN(C)C,21.4 µM (active)
8,Clc1nnc(Cl)c2ccccc12,inactive
9,CC/C=C\CCCCCO,inactive
10,O=C(O)Cc1ccc2c(c1)C(=O)c1ccccc1CO2,inactive
11,Fc1ccc(C(c2ccc(F)cc2)N2CCNCC2)cc1,inactive
12,CCCCCc1ccc(Cl)cc1,inactive
13,C#Cc1ccc(-c2ccccc2F)cc1,inactive
14,COC(=O)Nc1nc2ccc(C(=O)c3ccccc3)cc2[nH]1,inactive
15,OC12N=C(c3ccccc3)SC1Cc1cc(Cl)ccc12 (stereo not given),inactive
16,C[Si](Cl)(c1ccccc1)c1ccccc1,inactive
17,Cc1c(N)cccc1C(F)(F)F,inactive
18,CCCCCCOC(=O)C(C)CC (stereo not given),inactive
19,C#C[C@]1(OC(C)=O)CC[C@H]2[C@@H]3CCC4=C[C@@H](OC(C)=O)CC[C@@H]4[C@H]3CC[C@@]21C,33.5 µM (active)
20,CCc1oc2ccccc2c1C(=O)c1cc(I)c(O)c(I)c1,11.9 µM (active)

# — PubChem BioAssay (Tox21)
